Records with an inconclusive call do not appear. Activity calls are given as the source filed them. Unless noted, calls come from the whole dose curve.
Assays:
[1] = Nuclear factor erythroid 2-related factor 2/antioxidant responsive element (Nrf2/ARE) small molecule agonists: luciferase reporter gene qHTS assay in human keratinocytes (AID 1919969); note: nearly all actives have a fitted effect of over 35% in size; note: potency is the fitted concentration of half-maximal effect
[2] = target: Gonadotropin-releasing hormone receptor (Homo sapiens) (UniProt P30968); experiment: Human gonadotropin-releasing hormone receptor (GnRHR) small molecule agonists, calcium flux assay in GnRHR-HEK293 cells (AID 1920063); note: nearly all actives have a fitted effect of over 35% in size
How it was run: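 Agonist mode: compounds at 15 concentrations, in triplicate, went onto calcium dye-loaded GnRHR-HEK293 cells. Intracellular calcium was then followed as 480/540 nm fluorescence at 1 s intervals over 3 min.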

[3] = target: KiSS-1 receptor (Homo sapiens) (UniProt Q969F8); experiment: Human kisspeptin (KISS1R) small molecule agonists, calcium flux assay in KISS1R-HEK293 cells (AID 1920064; active = well fitted activation curve with a large enough effect in the repeat runs)
How it was run: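 Agonist mode: intracellular calcium rise tracked at 1 s intervals over 3 min (480/540 nm) immediately after compound addition to dye-loaded KISS1R-HEK293 stable cells. Each compound tested at 15 concentrations in triplicate.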

[4] = G protein-coupled receptor (GPCR) small molecule agonists, calcium flux assay: HEK293 wild type cell line counter screen (AID 1920065)
How it was run: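 Calcium flux counter screen: compound added in agonist mode at 15 concentrations in triplicate to dye-loaded parental HEK293 cells. Fluorescence (480/540) read kinetically for 3 min; ATP served as positive control.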

[5] = p53 small molecule agonists, cell-based qHTS assay with human liver microsomes: qHTS cell viability counter screen (AID 1963579); note: nearly all actives have a fitted effect of over 45% in size
How it was run: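 Luminescent CellTiter-Glo read-out, 30 min at room temperature, gauged cytotoxicity in p53RE-bla cells exposed 16 h at 37 C to DMSO-dissolved compounds with metabolic activation by human liver microsomes and NADPH, each 0.5 mg/mL final.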

[6] = p53 small molecule agonists, cell-based qHTS assay with rat liver microsomes: qHTS cell viability counter screen (AID 1963580); note: nearly all actives have a fitted effect of over 45% in size
How it was run: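 Cytotoxicity counter screen: intracellular ATP measured by CellTiter-Glo luminescence in the same wells as the beta-lactamase reporter read, on HCT-116 p53RE-bla cells exposed 16 h at 37 C to compounds with rat liver microsomes and NADPH, each 0.5 mg/mL final.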

[7] = p53 small molecule agonists, cell-based qHTS assay: qHTS cell viability counter screen (AID 1963581); note: nearly all actives have a fitted effect of over 45% in size
How it was run: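 Counter screen read by CellTiter-Glo luminescence (ATP content, 30 min at room temperature), run in the same wells as the beta-lactamase reporter read. HCT-116 p53RE-bla cells saw compounds for 16 h at 37 C.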

[8] = target: 5-hydroxytryptamine receptor 2A (Homo sapiens) (UniProt P28223); experiment: 5-hydroxytryptamine receptor 2A (HTR2A) small molecule agonists, cell-based qHTS assay (AID 1963587); note: nearly all actives have a fitted effect of over 30% in size
How it was run: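 CHO cells stably expressing human HTR2A, plated 18 h, loaded with calcium dye 1 h at 37 C. Agonist mode: compounds added and intracellular calcium fluorescence recorded kinetically for 2 min at 1 sec intervals.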

[9] = target: Muscarinic acetylcholine receptor M1 (Homo sapiens) (UniProt P11229); experiment: Cholinergic receptor muscarinic 1 (CHRM1) small molecule antagonists, cell-based qHTS assay (AID 1963588); note: nearly all actives have a fitted effect of over 40% in size
How it was run: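 Compounds were tested at 15 concentrations in three independent runs. Dye-loaded CHRM1-CHO cells were exposed 5 min at room temperature before stimulation by acetylcholine added at 50nM. Intracellular calcium was read kinetically on FDSS for 3 min.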

[10] = target: Muscarinic acetylcholine receptor M1 (Homo sapiens) (UniProt P11229); experiment: Cholinergic receptor muscarinic 1 (CHRM1) small molecule agonists, cell-based qHTS assay (AID 1963589); note: nearly all actives have a fitted effect of over 35% in size
How it was run: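 Agonist-mode calcium-flux screen: compounds at 15 concentrations, three independent runs, were pin-transferred onto dye-loaded human CHRM1-CHO cells. Fluorescence was then recorded kinetically every second over minutes.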

[11] = cAMP Responsive Elements (CRE) small molecule agonists, cell-based qHTS assay (AID 1963590)
How it was run: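 Agonist mode: compound added to CRE-bla HEK 293T cells (2,000/well, 18 h after plating) for 3 h at 37 C/5% CO2. Reporter activity detected via FRET beta-lactamase substrate, 2 h room-temperature loading.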

[12] = cAMP Responsive Elements (CRE) small molecule antagonists, cell-based qHTS assay (AID 1963591; active = well fitted inhibition curve with a large enough effect in the signal ratio in the repeat runs, not every such curve was filed as active; the % refers to the signal ratio)
How it was run: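 Antagonist mode: compounds are added alongside the adenylyl cyclase activator NKH477 (0.25 uM final) to CRE-bla HEK293T cells for 3 h. LiveBLAzer FRET substrate, 2 h at room temperature, reports bla expression.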

[13] = target: Beta-2 adrenergic receptor (Homo sapiens) (UniProt P07550); experiment: Adrenergic beta2 receptor (ADRB2) small molecule antagonists, cell-based qHTS assay (AID 1963592); note: nearly all actives have a fitted effect of over 50% in size; note: potency is the fitted concentration of half-maximal effect; for activity change, negative = inhibition: series mostly up to about 92 µM
How it was run: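 Assay format: CHO-ADRB2 cells, 18-20hr seeding at 37C/5% CO2, then compound plus 1nM isoproterenol agonist mix for 0.5hr RT. Homogeneous time-resolved fluorescence cAMP detection after 1hr, expressed as 665/615 nm ratio.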

[14] = target: Beta-2 adrenergic receptor (Homo sapiens) (UniProt P07550); experiment: Adrenergic beta2 receptor (ADRB2) small molecule agonists, cell-based qHTS assay (AID 1963593);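 note: CHO cells stably overexpressing human ADRB2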
How it was run: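 CHO cells stably over-expressing ADRB2 were plated overnight at 37C, then dosed with compounds plus a stimulation mix containing 100uM IBMX and 25uM Ro-20-1724 for 0.5hr at room temperature. cAMP was measured by HTRF competition, 1hr.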

[15] = target: D(2) dopamine receptor (Homo sapiens) (UniProt P14416); experiment: Dopamine D2 receptor (DRD2) small molecule agonists, cell-based qHTS assay (AID 1963594); note: nearly all actives have a fitted effect of over 35% in size; note: potency is the fitted concentration of half-maximal effect
How it was run: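 HEK293 cells stably expressing human DRD2, pre-treated with PDE inhibitor Ro20-1724 (0.1 mM final) and compound 10 min at room temperature, then stimulated with NKH477 (200nM […]) for 30 min. cAMP read by HTRF (665/620 nm).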

[16] = target: 5-hydroxytryptamine receptor 2A (Homo sapiens) (UniProt P28223); experiment: 5-hydroxytryptamine receptor 2A (HTR2A) small molecule antagonists, cell-based qHTS assay (AID 1963586); note: nearly all actives have a fitted effect of over 45% in size; note: potency is the fitted concentration of half-maximal effect
How it was run: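 CHO cells stably expressing human HTR2A were plated for 18 h at 37 C, then loaded with calcium dye for 1 h. Compounds were preincubated 5 min at room temperature before DOI (4 nM solution) was added. Kinetic fluorescence was read for 3 min.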

[17] = target: D(2) dopamine receptor (Homo sapiens) (UniProt P14416); experiment: Dopamine D2 receptor (DRD2) small molecule antagonists, cell-based qHTS assay (AID 1963595; active = well fitted inhibition curve with a large enough effect in the signal ratio in the repeat runs, with a control signal flat; the % refers to the signal ratio)
How it was run: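 HEK293 cells stably expressing DRD2 were preincubated with 0.1 mM Ro20-1724, then with compound for 10 min at room temperature. Cells were stimulated with 200 nM NKH477 plus 12 nM quinpirole for 30 min, and cAMP was read by HTRF.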

[18] = p53 small molecule agonists, cell-based qHTS assay (AID 1963582; active = well fitted activation curve with a large enough effect in the signal ratio in the repeat runs, not every such curve was filed as active; the % refers to the signal ratio; note: potency is the fitted concentration of half-maximal effect)
How it was run: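 Read-out is beta-lactamase FRET fluorescence after 2 h at room temperature with LiveBLAzer B/G substrate. p53 response element-bla cells were treated 16 h at 37 C with compounds in DMSO, added 5 h after seeding.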

[19] = p53 small molecule agonists, cell-based qHTS assay with human liver microsomes (AID 1963577);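 note: p53 response element beta-lactamase reporter cells with liver microsomes plus NADPH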
How it was run: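 p53RE-bla cells; 5 h settle, 37 C/5% CO2; cpd + HLM 0.5 mg/mL + NADPH 0.5 mg/mL (final); 16 h 37 C; LiveBLAzer 2 h RT dark; fluorescence readout.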

[20] = p53 small molecule agonists, cell-based qHTS assay with rat liver microsomes (AID 1963578)
How it was run: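 Rat liver microsome activation: microsomes 0.5 mg/mL, NADPH 0.5 mg/mL final; p53RE-bla cells, 16 h 37 C; LiveBLAzer readout, 2 h RT dark.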
% is set by controls: 0 for no effect and ±100 for the full control effect.

Chain of 5-hydroxytryptamine receptor 2A (Homo sapiens) (P28223 whole entry, looked up): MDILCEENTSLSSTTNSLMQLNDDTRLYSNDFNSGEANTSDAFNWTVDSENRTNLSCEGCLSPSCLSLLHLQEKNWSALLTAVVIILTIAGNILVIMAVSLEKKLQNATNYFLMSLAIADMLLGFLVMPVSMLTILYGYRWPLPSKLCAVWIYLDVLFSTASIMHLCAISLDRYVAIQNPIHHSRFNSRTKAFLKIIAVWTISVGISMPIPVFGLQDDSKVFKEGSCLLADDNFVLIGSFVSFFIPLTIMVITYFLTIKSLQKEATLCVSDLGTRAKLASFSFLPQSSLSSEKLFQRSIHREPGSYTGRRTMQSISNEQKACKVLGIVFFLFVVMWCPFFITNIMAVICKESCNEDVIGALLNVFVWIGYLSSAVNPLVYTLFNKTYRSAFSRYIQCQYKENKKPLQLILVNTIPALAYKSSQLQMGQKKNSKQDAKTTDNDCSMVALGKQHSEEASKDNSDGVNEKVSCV
Chain of Gonadotropin-releasing hormone receptor (Homo sapiens) (P30968 whole entry, looked up): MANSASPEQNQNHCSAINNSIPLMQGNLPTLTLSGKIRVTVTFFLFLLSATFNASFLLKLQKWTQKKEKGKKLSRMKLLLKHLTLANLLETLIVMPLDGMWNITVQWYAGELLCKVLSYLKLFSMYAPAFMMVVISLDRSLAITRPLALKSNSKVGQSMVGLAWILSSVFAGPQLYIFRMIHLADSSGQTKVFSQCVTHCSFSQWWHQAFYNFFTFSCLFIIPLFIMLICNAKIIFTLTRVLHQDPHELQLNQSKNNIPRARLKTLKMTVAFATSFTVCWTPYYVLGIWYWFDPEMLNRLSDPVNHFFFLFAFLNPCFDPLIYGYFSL
Chain of Beta-2 adrenergic receptor (Homo sapiens) (P07550 whole entry, looked up): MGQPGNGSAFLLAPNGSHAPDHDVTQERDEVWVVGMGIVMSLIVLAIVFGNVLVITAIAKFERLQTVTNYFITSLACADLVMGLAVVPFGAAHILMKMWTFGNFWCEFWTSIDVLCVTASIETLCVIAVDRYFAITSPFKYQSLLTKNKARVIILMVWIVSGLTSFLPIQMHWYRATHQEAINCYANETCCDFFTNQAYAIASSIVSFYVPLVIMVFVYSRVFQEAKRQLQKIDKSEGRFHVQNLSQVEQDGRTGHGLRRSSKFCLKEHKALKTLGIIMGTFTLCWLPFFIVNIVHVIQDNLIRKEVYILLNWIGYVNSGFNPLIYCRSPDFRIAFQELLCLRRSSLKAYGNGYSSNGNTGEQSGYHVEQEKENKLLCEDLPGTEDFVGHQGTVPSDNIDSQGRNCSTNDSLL
Chain of D(2) dopamine receptor (Homo sapiens) (P14416 whole entry, looked up): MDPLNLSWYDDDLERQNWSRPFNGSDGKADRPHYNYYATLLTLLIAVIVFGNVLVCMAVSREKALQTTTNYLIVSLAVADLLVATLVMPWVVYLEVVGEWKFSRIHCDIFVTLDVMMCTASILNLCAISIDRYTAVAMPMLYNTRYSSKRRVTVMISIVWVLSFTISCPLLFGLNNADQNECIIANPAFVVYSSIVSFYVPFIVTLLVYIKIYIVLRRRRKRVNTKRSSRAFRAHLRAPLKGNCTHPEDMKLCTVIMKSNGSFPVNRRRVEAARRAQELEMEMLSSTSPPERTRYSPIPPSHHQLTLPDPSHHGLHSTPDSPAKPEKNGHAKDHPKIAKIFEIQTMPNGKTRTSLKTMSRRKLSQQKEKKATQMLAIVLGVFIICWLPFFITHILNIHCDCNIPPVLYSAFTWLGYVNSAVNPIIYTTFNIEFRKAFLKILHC
Chain of KiSS-1 receptor (Homo sapiens) (Q969F8 whole entry, looked up): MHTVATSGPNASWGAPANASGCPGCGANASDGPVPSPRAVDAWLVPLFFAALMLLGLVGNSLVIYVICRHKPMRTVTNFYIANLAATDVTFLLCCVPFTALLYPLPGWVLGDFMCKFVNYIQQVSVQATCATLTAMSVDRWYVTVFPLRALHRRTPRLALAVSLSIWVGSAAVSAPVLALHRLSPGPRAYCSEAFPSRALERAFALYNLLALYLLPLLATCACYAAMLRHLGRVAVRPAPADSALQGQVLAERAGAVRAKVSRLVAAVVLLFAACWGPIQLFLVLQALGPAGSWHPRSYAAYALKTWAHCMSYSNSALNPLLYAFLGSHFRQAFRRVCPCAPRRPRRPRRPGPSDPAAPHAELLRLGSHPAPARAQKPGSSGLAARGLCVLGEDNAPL
Chain of Muscarinic acetylcholine receptor M1 (Homo sapiens) (P11229 whole entry, looked up): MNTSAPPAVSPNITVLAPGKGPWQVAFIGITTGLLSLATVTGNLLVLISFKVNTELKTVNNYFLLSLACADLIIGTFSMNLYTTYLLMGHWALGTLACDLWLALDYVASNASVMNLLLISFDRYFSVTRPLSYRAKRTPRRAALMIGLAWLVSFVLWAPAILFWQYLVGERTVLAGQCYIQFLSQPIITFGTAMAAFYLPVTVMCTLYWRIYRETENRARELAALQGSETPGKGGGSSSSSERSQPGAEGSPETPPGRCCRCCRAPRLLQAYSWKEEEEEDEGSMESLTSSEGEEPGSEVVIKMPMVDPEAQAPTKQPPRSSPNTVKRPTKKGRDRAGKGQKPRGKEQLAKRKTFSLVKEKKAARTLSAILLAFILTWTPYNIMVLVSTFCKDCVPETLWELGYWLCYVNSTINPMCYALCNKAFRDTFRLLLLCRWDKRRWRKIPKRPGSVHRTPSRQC

O=C1[C@@H]2[C@H]3CC[C@H](C3)[C@@H]2C(=O)N1CCCCN1CCN(c2ncccn2)CC1
active: Potency [15] 94.4 nM
inactive: Potency [1] | Potency [2] | Potency [3] | Potency [4] | Potency [5] | Potency [6] | Potency [7] | Potency [8] | Potency [9] | Potency [10] | Potency [11] | Potency [12] | Potency [13] | Potency [14]

Clc1cccc(-c2cc(Cl)cc(Cl)c2)c1
inactive: Potency [1] | Potency [2] | Potency [3] | Potency [4] | Potency [5] | Potency [6] | Potency [16] | Potency [8] | Potency [9] | Potency [10] | Potency [11] | Potency [12] | Potency [13] | Potency [14] | Potency [15] | Potency [17]

CCCCCCCC/C=C\CCCCCCCC(=O)OC(CO)CO
active: Potency [1] 34.4 µM
inactive: Potency [2] | Potency [3] | Potency [4] | Potency [5] | Potency [6] | Potency [7] | Potency [16] | Potency [8] | Potency [10] | Potency [12] | Potency [13] | Potency [14] | Potency [15]

CN(C)CCN(C)CCO
active: Potency [16] 9.4 µM
inactive: Potency [1] | Potency [2] | Potency [3] | Potency [4] | Potency [5] | Potency [6] | Potency [8] | Potency [9] | Potency [10] | Potency [11] | Potency [12] | Potency [13] | Potency [14] | Potency [15]

COc1cccc(CCc2ccccc2OCC(CN(C)C)OC(=O)CCC(=O)O)c1 (configuration not stated)
active: Potency [16] 7.29 µM | Potency [13] 4.73 µM
inactive: Potency [1] | Potency [2] | Potency [3] | Potency [4] | Potency [5] | Potency [6] | Potency [8] | Potency [9] | Potency [10] | Potency [11] | Potency [12]

CO[C@@]12[C@H](COC(N)=O)C3=C(C(=O)C(C)=C(N)C3=O)N1C[C@@H]1N[C@@H]12
inactive: Potency [2] | Potency [3] | Potency [4] | Potency [5] | Potency [7] | Potency [11] | Potency [12]
active: Potency [1] 11.9 µM | Potency [18] 15.8 µM

N=C(N)N1CCc2ccccc2C1
inactive: activity, positive = activation [1] -4.04% [at 8.39 µM] | activity change [2] 0.504% [at 5.22 µM, hits give high values] | activation [3] -0.218% [at 6.97 µM] | activation [4] -0.314% [at 5.23 µM] | activity change, negative = cytotoxicity [5] -1.79% [at 5.99 µM] | activity change, negative = cytotoxicity [6] 0.465% [at 5.99 µM] | activation [8] -10.3% [at 7.02 µM] | activation [10] 0.312% [at 6.97 µM] | activation [11] 0.166% [at 8.39 µM] | activity change, negative = inhibition [13] -8.55% [at 8.39 µM] | activation [14] 9.27% [at 8.39 µM] | activation [15] 22% [at 8.39 µM] | activity change, negative = inhibition [17] 16.9% [at 8.38 µM]

O=C1c2ccccc2C(=O)c2c1ccc(O)c2O
inactive: Potency [1] | Potency [2] | Potency [4] | Potency [19] | Potency [20] | Potency [5] | Potency [6] | Potency [7] | Potency [18] | Potency [16] | Potency [8] | Potency [10] | Potency [11] | Potency [12] | Potency [13] | Potency [14] | Potency [15]

Source: PubChem BioAssay (Tox21)
